Screening data (PubChem)
In the library only some 3.5% were active in any assay of this set; here they are far more common.
FBW7 act = FBW7 E3 ligase activators, primary screen, biochemical, AlphaScreen, human; AlphaScreen FBW7–phospho-cyclin E peptide binding, activator screen; normalized activity (activation), % at 26.1 µM; 650,000 tested, 0.13% active; in the data active = normalized activity above about 1.9%;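 also: purified mutant Fbw7 with reduced substrate affinity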
Target sequence (Q969H0 whole entry, looked up): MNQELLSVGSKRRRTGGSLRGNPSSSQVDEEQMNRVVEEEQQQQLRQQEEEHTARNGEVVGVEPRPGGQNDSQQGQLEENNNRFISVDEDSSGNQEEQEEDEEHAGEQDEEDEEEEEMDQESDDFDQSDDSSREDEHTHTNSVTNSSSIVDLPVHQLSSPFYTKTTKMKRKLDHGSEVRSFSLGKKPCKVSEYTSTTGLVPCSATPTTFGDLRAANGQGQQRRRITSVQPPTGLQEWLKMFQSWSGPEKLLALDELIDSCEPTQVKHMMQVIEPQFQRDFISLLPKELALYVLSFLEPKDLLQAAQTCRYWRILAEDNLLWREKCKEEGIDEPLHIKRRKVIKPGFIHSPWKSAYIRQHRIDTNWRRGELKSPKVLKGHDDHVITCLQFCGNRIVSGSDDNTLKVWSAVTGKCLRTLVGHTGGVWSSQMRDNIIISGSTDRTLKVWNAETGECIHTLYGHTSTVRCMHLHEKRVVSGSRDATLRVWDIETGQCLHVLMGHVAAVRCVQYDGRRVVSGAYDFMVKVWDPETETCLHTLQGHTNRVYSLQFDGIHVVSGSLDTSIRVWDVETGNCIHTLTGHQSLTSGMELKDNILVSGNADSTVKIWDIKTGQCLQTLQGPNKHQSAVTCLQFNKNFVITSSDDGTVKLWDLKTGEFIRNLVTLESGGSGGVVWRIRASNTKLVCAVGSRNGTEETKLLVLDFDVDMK
MITF primary = MITF inhibitors, primary screen, biochemical, AlphaScreen, human | 650,000 tested, 0.91% active | inhibition, % at 2.6 µM | AlphaScreen MITF homodimerization, bead proximity signal; in the data active = inhibition above about 50%;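 also: 0% = vehicle wells with protein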
GPR151 ag = activators of human GPR151, primary screen, cell-based, PathHunter beta-arrestin, luminescence | G-protein coupled receptor 151 (Homo sapiens), Q8TDV0 | PathHunter beta-arrestin GPR151 cells | activation, % at 11.2 µM | 650,000 tested, 1% active; in the data active = activation above about 4.9%;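 also: 0% = median of compound wells and 100% = cells with positive control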
TEAD-YAP inh = TEAD-YAP interaction inhibition, primary screen, TEAD-YAP interaction inhibitor project, luminescence, HEK-TIYL cells; TEAD-Gal4/YAP UAS-luciferase luminescence; inhibition, % at 9.12 µM; 640,000 tested, 1.4% active; AID 1259422, 2018; in the data active = inhibition above about 32%;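 also: 0% = median of test compound wells and 100% = reference inhibitor wells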
MITF confirm = MITF inhibitors, retest of hits, confirmation, biochemical, AlphaScreen, triplicate. shares compounds with MITF primary. inhibition, % at 2.6 µM. 4,700 tested, 16% active. AlphaScreen MITF homodimerization, biotin/His-MITF beads;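 active = inhibition above a cutoff derived from the DMSO control wells, cut at about 28% in these data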;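 also: 0% = MITF dimer wells with DMSO only; inhibitors lower the bead chemiluminescence by keeping MITF from dimerizing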
AS interf DR = AlphaScreen optical interference compounds, dose response, counter-screen, biochemical, HTS | AlphaScreen optical interference counterscreen, cell-free | 480 tested, 6% active | IC50, µM | shares compounds with MITF primary; call rule not given here
AlphaScreen intf2 = AlphaScreen optical interference compounds, counter-screen for MITF inhibitor project, biochemical, triplicate. AID 1259376, 2018. 4,700 tested, 7.6% active. inhibition, % at 2.6 µM. LysRS AlphaScreen counterscreen, signal interference. shares compounds with MITF primary;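 active = inhibition above a cutoff derived from the DMSO control wells, cut at about 30% in these data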
* marks the source's active call; other numbers are inactive results; x = not tested or not shown; ! = repeats disagree.

SMILES	FBW7 act	MITF primary	GPR151 ag	TEAD-YAP inh	MITF confirm	AlphaScreen intf2	others
COc1ccc(CN2CCN(C3CCC(c4ccccc4)CC3)CC2)c(OC)c1OC (stereo not drawn)	0	53*	2	8	12	22
COc1ccc(OC)c(NC(=O)Cn2cc(C(=O)c3ccccc3)c(=O)c3ccccc32)c1	0	4	-1	9	x	x
Cc1ccc(C(C)C)c(OCC(=O)NNC(=O)c2ccc(N3CCCC3=O)cc2)c1	0	-6	2	1	x	x
c1ccc2c(c1)CCCC(NNC1=Nc3ccccc3CCC1)=N2	0	-5	0	6	x	x
Fc1ccccc1N1CCN(C2CCN(Cc3cccnc3)CC2)CC1	0	82*	-1	5	9	7
Cc1ccc(C)c(NC(=O)CCN2CCCCCC2)c1	0	8	0	6	x	x
COc1cccc(CN2CCC(CNc3ccc(-c4ccncc4)cc3)C2)c1 (stereo not drawn)	0	63*	-2	-6	61*	12	AS interf DR=>6.5
Cc1ccsc1C(=O)Nc1cccc(I)c1	0	-1	-2	-37	x	x
C/C=C/c1ccc(OCCCCn2cncn2)c(OC)c1	0	55*	2	2	-10	-8
CCOC(=O)C1=C(C)OC(N)=C(C#N)C1c1cccc([N+](=O)[O-])c1 (stereo not drawn)	0	12	-1	14	x	x
COc1ccc(NC(=O)Nn2cnnc2)cc1	0	14	0	1	x	x
CCCCCC(C)(C)NC(=O)CN1CCOCC1	0	51*	0	-2	11	8
CCC(=O)NC(c1nnc2n1CCN(Cc1ccc(OC)c(C)c1)CC2)C(C)C (stereo not drawn)	0	-4	0	1	x	x
C=C1CC[C@H](O)C/C1=C/C=C1\CCCC2(C)C1CCC2C(C)CCCC(C)C (stereo partly drawn)	0	11	1	-5	x	x
CCCCS(=O)(=O)C1CCCCC1OC(=O)CCN1CCCCC1 (stereo not drawn)	0	51*	-2	9	15	0
OCCNc1cc(-c2cccs2)ncn1	0	56*	1	-17	53*	3	AS interf DR=>6
O=C(CN1C(=O)c2ccccc2C1=O)Nc1nc2ccc(Br)cc2s1	0	0	0	9	x	x
N=C1S/C(=C\c2ccco2)C(=O)N1c1nonc1N	0	82*	-1	-43	60*	2	AS interf DR=>7
O=S(=O)(O)c1cc(S(=O)(=O)O)c2cc(O)c(S(=O)(=O)O)cc2c1	-1	60*	-1	7	67*	14	AS interf DR=>6.5
C/C=C/C(=O)N1c2ccc(OC)cc2C(C)=CC1(C)C	0	7	-1	-4	x	x
Fc1ccc(C(c2nnnn2Cc2ccco2)N2CCN(C3CCCCC3)CC2)cc1 (stereo not drawn)	0	-3	1	-6	x	x
O=C1CCCCCN1Cc1n[nH]c(=S)n1-c1ccccn1	0	4	1	-3	x	x
COc1cc2ncnc(NC3CCN(Cc4ccccc4)CC3)c2cc1OC	x	x	-4	x	x	x
COc1cc(CN2CCN(Cc3ccco3)CC2)cc(OC)c1O	0	76*	0	5	3	9
O=c1c2ccccc2nnn1Cc1ccc2c(c1)OCO2	0	-7	-1	-8	x	x
CC1CCCC(N2CCN(C(=O)c3ccncc3)CC2)C1 (stereo not drawn)	0	53*	2	-5	-6	-5
N#Cc1cccc(-c2ccnc(Nc3ccc(S(N)(=O)=O)cc3)n2)c1	0	1	1	-4	x	x
Clc1ccc(N2CCN(Cc3ccc(Br)o3)CC2)cc1	0	58*	1	2	4	-1
COC(=O)C1=CN(c2ccc(C)c(Cl)c2)C=C(C(=O)OC)C1c1cccs1	0	57*	0	8	-11	-11
C=CCNCCOCCOc1cccc(Br)c1	0	60*	-1	0	2	4
